Compound activity (PubChem BioAssay)
TRHR ag = agonists of human TRH receptor; P34981; TRHR cells, calcium flux fluo-8, FDSS agonist mode; activation, % at 2 µM; hit rate 0.18% among 360,000; note: 0% is about no effect
Target sequence (P34981 whole entry, looked up): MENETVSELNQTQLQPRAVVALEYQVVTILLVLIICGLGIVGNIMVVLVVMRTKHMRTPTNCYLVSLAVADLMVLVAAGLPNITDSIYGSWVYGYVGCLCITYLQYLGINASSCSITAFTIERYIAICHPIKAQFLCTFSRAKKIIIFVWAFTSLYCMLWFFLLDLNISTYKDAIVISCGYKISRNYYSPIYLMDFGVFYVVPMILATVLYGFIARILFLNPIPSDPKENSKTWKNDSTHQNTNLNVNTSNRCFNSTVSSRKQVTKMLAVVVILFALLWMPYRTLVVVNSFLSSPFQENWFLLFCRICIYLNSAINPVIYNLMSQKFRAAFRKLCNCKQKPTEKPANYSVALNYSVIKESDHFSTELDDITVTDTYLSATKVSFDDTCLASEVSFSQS
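Read-out: compound-evoked intracellular calcium rise in TRHR cells, fluo-8 dye, kinetic FDSS fluorescence at 1 s/cycle following a 10-cycle baseline. Cells cultured overnight before dye loading (30 min–1.5 h, RT).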
D1 potentiator = human D1 dopamine receptor positive modulation; HEK293 TREx D1 cells, calcium flux, dopamine EC20 potentiation; P21728; potentiation, % at 10 µM; hit rate 0.036% among 360,000; in the data active = potentiation above about 30%; note: 0% is about no effect
TRHR enhancer = allosteric enhancers of human TRH receptor; TRHR cells, fluo-8 calcium fluorescence, EC20 TRH enhancement; enhancement, % at 2 µM; hit rate 0.66% among 360,000; in the data active = enhancement above about 30%; note: 0% is about no effect
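TRHR-expressing cells loaded with fluo-8 calcium dye were read kinetically (ex 480/em 530) during compound addition, then stimulated with an EC20 of TRH (10 nM final). Enhancement of the Gq-mediated intracellular calcium response was scored.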
D1 ag = activates the human D1 dopamine receptor; hit rate 1% among 360,000; P21728; AID 504660; HEK293 T-REx D1 cells, calcium flux, agonist mode; activation, % at 2 µM; note: 0% is about no effect
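Agonism was scored from calcium flux recorded over 180 s (1 read/s) after pintool compound addition, following a 10-cycle baseline. Cells were inducible force-coupled HEK293 TREx D1, plated overnight at 30 C and loaded with no-wash calcium dye.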
D1 antag = blocks dopamine activation of the human D1 receptor | HEK293 TREx D1 cells, calcium flux, dopamine EC80; active compounds read low | activity change, negative = inhibition, % at 10 µM | hit rate 3.2% among 360,000; in the data active = activity change below about -30%; note: % is set by controls: 0 for no effect and ±100 for the full control effect
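Antagonism measured as reduced calcium response to an EC80 dopamine addition following 180 s compound pre-read; cells were inducible HEK293 Trex D1 plated overnight at 30 C, read kinetically at 1 cycle/sec.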
Active calls of the source: *; . = not tested or not shown. The list is not random: actives were taken first. Their share in the collection is about 4.6%. Cut-off read from the data, not from the text of the source, unless noted: active = activation above about 30%; inactive = the rest.

SMILES	TRHR ag	D1 potentiator	TRHR enhancer	D1 ag	D1 antag
CCOC(=O)N1CCC(Nc2c(N3CCN(c4cc(Cl)ccc4C)CC3)c(=O)c2=O)CC1	0	.	-1	2	-30*
CCOC(=O)c1ccc(NC(=O)Cn2nnc(-c3ccc(C(F)(F)F)cc3)n2)cc1	0	-2	44*	1	18
CCc1cccc(NC(=O)Cn2nc(C)c3sc4ccccc4c3c2=O)c1	-1	-1	-1	1	-42*
COc1ccc(N2CC(C(=O)N/N=C/c3cc([N+](=O)[O-])ccc3O)CC2=O)cc1 (stereo not drawn)	0	1	39*	-1	-2
COc1ccc(-c2nc(SCC(=O)Nc3ccc4c(c3)OCO4)c(-c3ccc(F)cc3)[nH]2)cc1OC	-1	-3	-1	4	-36*
Cc1ccc(Nc2ccc(C(N)=O)cc2[N+](=O)[O-])cc1C	-2	-12	3	1	-53*
CN(C(=S)Nc1ccc(Oc2ccccc2)cc1)C1CCCCC1	0	0	-6	6	-33*
OCCNCc1c(OCc2ccc(Cl)cc2)ccc2ccccc12	-1	-12	3	160*	-38*
O=C1CCC(C(=O)N2CCCCCC2)CN1CCc1ccc(Cl)cc1 (stereo not drawn)	0	-1	2	1	-5
CC(C)(C)C1CCc2c(sc3nc(-c4cc5cc(Cl)ccc5oc4=O)[nH]c(=O)c23)C1 (stereo not drawn)	0	-3	8	0	-6
Cc1ccc(S(=O)(=O)N2CCC(C(=O)Nc3ccc4c(c3)OCO4)CC2)cc1	0	-9	3	2	-47*
N#C/C(=C/c1ccco1)C(N)=S	-1	6	-5	11	-5
CCCCN(CC)C(=O)CSc1c2c(nc3ccc(Cl)cc13)CCCC2	0	-2	-13	2	0
COc1ccc(-c2cc(C(F)(F)F)n3nc(C(=O)Nc4cccc(Cl)c4C)cc3n2)cc1	1	-4	39*	0	-8
O=C(CNS(=O)(=O)c1ccccc1F)NNC(=O)c1ccc(Br)cc1	0	0	32*	3	-1
COc1cccc(OCCn2cc(C(=O)c3ccco3)c3ccccc32)c1	-1	-7	-1	50*	-1
Cc1ccccc1Cn1cnc2nc3c(cc2c1=O)CC(C)CC3 (stereo not drawn)	0	-3	4	3	7
CN(C)C(CNC(=O)Cc1cccc(C(F)(F)F)c1)c1ccco1 (stereo not drawn)	1	-2	6	5	-48*
OCCN1CCN(C2Cc3cc(Cl)ccc3Sc3ccc(Cl)cc32)CC1 (stereo not drawn) (tested in a mixture with another compound)	0	-28	1	12	-86*
CCn1c(SC(C)C)nnc1-c1c[nH]c2ccccc12	0	.	4	2	-31*
CN1CCN(C(=O)C2=C[C@@H](c3csc4ccccc34)C[C@@H](OCc3ccc(CO)cc3)O2)CC1	2	-2	-6	41*	-5
Cn1cccc1/C=C1/SC(=S)N(CC(=O)O)C1=O	2	-4	15	12	-15
C=CCN1C2CCCC1CC(NC(=S)Nc1ccc(Cl)cc1)C2 (stereo not drawn)	2	-1	3	23	-84*
COc1ccc(C(=O)NCC(c2ccc3c(c2)OCO3)N2CCN(c3ccccc3F)CC2)cc1 (stereo not drawn)	0	-4	4	1	4
CCN(C(=O)Cn1nc(C)n2c(cc3cc(C)ccc32)c1=O)c1ccccc1	-1	-6	1	1	-43*
SMILES	TRHR ag	D1 potentiator	TRHR enhancer	D1 ag	D1 antag
Cc1ccc(CCNC(=O)C2CC(=O)N(C3CCCCC3)C2)cc1 (stereo not drawn)	-1	9	11	1	-1
Cc1ccc(C(OCC(O)CNCc2ccc(F)cc2)c2ccccc2)cc1 (stereo not drawn)	2	31*	1	67*	4
Oc1ccc(CNc2ccc(C(F)(F)F)cc2Cl)c2cccnc12	-1	1	1	8	2
Cc1ccccc1-c1noc(-c2ccc(N3CCN(C)CC3)c([N+](=O)[O-])c2)n1	0	-2	0	2	-2
CC1=CC(=O)C=C(C)C1=NOS(=O)(=O)c1ccccc1	0	-6	-8	13	-21
COC(=O)[C@@H](NC(=O)Nc1ccc(OC(F)(F)F)cc1)C(C)C	0	-10	-2	11	-42*
COCCCNc1nc2c(S(=O)(=O)c3ccc(C)c(C)c3)nnn2c2ccc(Cl)cc12	0	-7	-14	2	-66*
Cc1ccc(N2CC(NC(=O)Cc3ccc(F)cc3)CC2=O)cc1C (stereo not drawn)	0	-2	-3	-3	.
COCCCc1cc(F)c(S(=O)(=O)N2CCN(S(=O)(=O)c3ccc4c(c3)OCCO4)CC2)cc1F	2	-2	-1	3	-2
CN(C(=O)c1ccccc1C(=O)OCC(=O)NCc1ccccc1)C1CCCCC1	0	-3	3	1	-35*
COc1ccc(CCNC(=O)Cc2c(C)c3c(cc(C)c4c(C)coc43)oc2=O)cc1OC	-2	0	-3	0	1
Cc1cc(=O)[nH]c(SCc2ccc(Cl)cc2Cl)n1	-2	1	7	18	4
CCOc1ccccc1NC(=O)N(Cc1ccc(F)cc1)C1CCN(CC)CC1	0	2	1	-1	12
NC(=O)c1ccc(NC(=O)COC(=O)CCC(=O)c2ccc(Cl)cc2)cc1	0	-7	1	2	-31*
Cc1cccnc1N(C(=O)Nc1ccccc1)C1=NCC(C)(C)S1	0	1	3	2	1
O=C(NCc1ccncc1)c1nc(-c2cccs2)no1	0	2	-2	8	-12
O=C(COc1ccc(Br)cc1)Nc1ccncc1	-1	-7	3	11	-4
CC(C)COc1ccc(C(=O)Nc2onc3c2CCCC3)cc1	-1	-1	-2	10	-45*
COc1ccc(N(C(=O)c2ccc(C(C)(C)C)cc2)S(=O)(=O)c2ccc(Cl)cc2)cc1	0	0	-6	3	2
Cc1cc(Cl)ccc1OCC(=O)N(Cc1ccco1)Cc1ccco1	0	0	-6	6	-11
O=C(CNC(=O)c1ccc(Cl)cc1)OC(C(=O)Nc1cc(C(F)(F)F)ccc1Cl)c1ccccc1 (stereo not drawn)	1	5	-4	2	25
COC(=O)c1ccc(C2C=C(c3ccc(Cl)cc3)Nc3nc4ccccc4n32)cc1 (stereo not drawn)	1	6	1	6	0
Cc1c(Cl)cccc1-c1ccc(/C=C(\C#N)c2nc3ccccc3[nH]2)o1	-2	-3	12	58*	6
CCOc1cc2c(cc1OCC)C(C(=O)O)C(c1cc(Br)c(O)c(OC)c1)N(C)C2=O (stereo not drawn)	0	-2	-2	1	-32*
CC(=O)c1cccc(CN2CCC(C(=O)Nc3ccc(-c4cccc(C)c4)cc3)CC2)c1	0	-4	7	3	51
